Assay results taken from PubChem BioAssay (EPA / NIEHS).
Activity calls are given as the source filed them. How the source made its calls: active means hit-call score of the fitted dose curve at least 0.9, where 1 is the maximum; inactive means score below 0.9.

How the values were obtained:
Conditions in all cases: mRNA level, 48 h; actives raise or lower the signal
[1] = read-out: Lipase C (LIPC), LIPC (gene 3990); assay: LTEA_HepaRG_LIPC: Life Technologies and Expression Analysis (LTEA) Assay for Lipase C (LIPC) using HepaRG (AID 2283514)
Outline: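 LIPC expression was quantified by qRT-PCR against three housekeeping genes (ACTB, GAPDH, POLR2A). Differentiated human HepaRG cells received eight half-log doses (top 100 uM, 0.5% DMSO) in duplicate for 48 h; fitting bidirectional relative to DMSO.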

[2] = read-out: Lipoprotein lipase (LPL), LPL (gene 4023); assay: LTEA_HepaRG_LPL: Life Technologies and Expression Analysis (LTEA) Assay for Lipoprotein lipase (LPL) using HepaRG (AID 2283515)
Outline: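 LPL transcript levels quantified by TaqMan qRT-PCR against three housekeeping genes after 48 h chemical treatment of HepaRG cells. Eight-point half-log series from 100 uM in 0.5% DMSO, tested in duplicate; bidirectional fitting versus vehicle.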

[3] = read-out: MicroRNA 122 (MIR122), gene 406906; assay: LTEA_HepaRG_MIR122: Life Technologies and Expression Analysis (LTEA) Assay for MicroRNA 122 (MIR122) using HepaRG (AID 2283516); further: the transcript read is the microRNA miR-122
Outline: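 qRT-PCR read-out (TaqMan, Fluidigm array), normalized to three housekeeping genes; HepaRG cells dosed 48 h at 8 concentrations up to 100 uM in 0.5% DMSO, duplicate; gain or loss fitted against DMSO baseline.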

[4] = read-out: matrix metalloproteinase-10 (MMP10), MMP10 (gene 4319); assay: LTEA_HepaRG_MMP10: Life Technologies and Expression Analysis (LTEA) Assay for matrix metalloproteinase-10 (MMP10) using HepaRG (AID 2283517)
Outline: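 Expression measured by TaqMan qRT-PCR with ACTB/GAPDH/POLR2A normalisation after 48 h chemical exposure of HepaRG cells. Eight half-log concentrations, top 100 uM, 0.5% DMSO vehicle, duplicates; gain or loss fitted against vehicle.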

[5] = read-out: matrix metalloproteinase-3 (MMP3), MMP3 (gene 4314); assay: LTEA_HepaRG_MMP3: Life Technologies and Expression Analysis (LTEA) Assay for matrix metalloproteinase-3 (MMP3) using HepaRG (AID 2283519)
Outline: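 Fluidigm-based TaqMan qRT-PCR, normalized to ACTB, GAPDH and POLR2A and fitted bidirectionally versus 0.5% DMSO, measured transcript levels. Treatment: duplicate 48 h exposures of HepaRG cells, ~100,000/well, to eight half-log concentrations topping at 100 uM.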

[6] = read-out: Paternally Expressed 10 (PEG10), PEG10 (gene 23089); assay: LTEA_HepaRG_PEG10: Life Technologies and Expression Analysis (LTEA) Assay for Paternally Expressed 10 (PEG10) using HepaRG (AID 2283520);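 on AC50: PEG10 transcript by qRT-PCR normalised to ACTB GAPDH and POLR2A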
Outline: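 qRT-PCR read-out: PEG10 mRNA normalised to three housekeeping genes, fitted bidirectionally against 0.5% DMSO vehicle. HepaRG cells received test chemicals for 48 h in serum-free induction medium, 8 points, top 100 uM, half-log steps.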

[7] = read-out: Phosphatase and tensin (PTEN), PTEN (gene 5728); assay: LTEA_HepaRG_PTEN: Life Technologies and Expression Analysis (LTEA) Assay for Phosphatase and tensin (PTEN) using HepaRG (AID 2283523)
Outline: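 Read-out: TaqMan qRT-PCR of PTEN transcript, normalized to three housekeeping genes, fitted in both directions against 0.5% DMSO. Differentiated human HepaRG cultures received chemicals for 48 h, eight-point half-log series topping at 100 uM.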

[8] = read-out: solute carrier (SLC22A1), SLC22A1 (gene 6580); assay: LTEA_HepaRG_SLC22A1: Life Technologies and Expression Analysis (LTEA) Assay for solute carrier (SLC22A1) using HepaRG (AID 2283524);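 on AC50: differentiated human HepaRG liver cells in serum-free induction medium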
Outline: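 Transcript level of SLC22A1 quantified by qRT-PCR (normalized to three housekeeping genes) after 48 h chemical exposure of HepaRG cells, eight concentrations up to 100 µM, half-log steps, 0.5% DMSO vehicle. Gain or loss relative to DMSO fitted bidirectionally.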

[9] = read-out: Pyruvate Dehydrogenase Kinase 4 (PDK4), PDK4 (gene 5166); assay: LTEA_HepaRG_PDK4: Life Technologies and Expression Analysis (LTEA) Assay for Pyruvate Dehydrogenase Kinase 4 (PDK4) using HepaRG (AID 2283525)
Outline: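 Readout is qRT-PCR of PDK4 transcript, normalized to three housekeeping genes, with bidirectional fitting against 0.5% DMSO vehicle. Differentiated HepaRG cells were treated 48 h in serum-free induction medium, duplicate wells, eight-point half-log series topping at 100 uM.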

[10] = read-out: NAD(P)H dehydrogenase [quinone] 1 (NQO1), NQO1 (gene 1728); assay: LTEA_HepaRG_NQO1: Life Technologies and Expression Analysis (LTEA) Assay for NAD(P)H dehydrogenase [quinone] 1 (NQO1) using HepaRG (AID 2283526)
Outline: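 qRT-PCR read-out (Fluidigm TaqMan), normalized to three housekeeping genes, after 48 h chemical exposure of HepaRG cells. Concentrations: eight points, top 100 uM, half-log steps, 0.5% DMSO vehicle. Gain or loss of signal fitted relative to DMSO.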

[11] = read-out: Nuclear factor erythroid 2-related factor 2 (Homo sapiens) (UniProt Q16236); assay: LTEA_HepaRG_NFE2L2: Life Technologies and Expression Analysis (LTEA) Assay for Nuclear factor erythroid 2-related factor 2 (NFE2L2) Transcription Factor using HepaRG (AID 2283527)
Outline: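 NFE2L2 transcript level was read by qRT-PCR (housekeeping ACTB/GAPDH/POLR2A normalisation) after 48 h chemical treatment of HepaRG in serum-free induction medium. Duplicate 8-point half-log curves, top 100 uM, 0.5% DMSO vehicle; up- or down-regulation fitted against vehicle.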

[12] = read-out: succinate dehydrogenase complex iron sulfur subunit B (SDHB), SDHB (gene 6390); assay: LTEA_HepaRG_SDHB: Life Technologies and Expression Analysis (LTEA) Assay for succinate dehydrogenase complex iron sulfur subunit B (SDHB) using HepaRG (AID 2283528)
Outline: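 HepaRG cells (~100,000/well, plated 48 h) exposed in duplicate for 48 h in serum-free induction medium to 8-point half-log series from 100 uM in 0.5% DMSO; mRNA by qRT-PCR normalised to ACTB, GAPDH, POLR2A; bidirectional fit versus DMSO.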

[13] = read-out: Signal transducer and activator of transcription 3 (Homo sapiens) (UniProt P40763); assay: LTEA_HepaRG_STAT3: Life Technologies and Expression Analysis (LTEA) Assay for Signal transducer and activator of transcription (STAT3) using HepaRG (AID 2283529)
Outline: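 STAT3 transcript quantified by qRT-PCR against three housekeeping genes (ACTB, GAPDH, POLR2A), fitted both directions relative to DMSO. HepaRG cultures exposed 48 h to eight half-log concentrations, top 100 uM, 0.5% DMSO, serum-free induction medium.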

[14] = read-out: solute carrier (SLCO1B1), SLCO1B1 (gene 10599); assay: LTEA_HepaRG_SLCO1B1: Life Technologies and Expression Analysis (LTEA) Assay for solute carrier (SLCO1B1) using HepaRG (AID 2283530)
Outline: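 HepaRG, serum-free induction medium, 48 h dosing, 8-pt half-log from 100 uM, 0.5% DMSO vehicle, duplicates. Readout: SLCO1B1 mRNA, qRT-PCR, ACTB/GAPDH/POLR2A normalization; up or down fit vs DMSO.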

[15] = read-out: sulfotransferase 2A1 (SULT2A1), SULT2A1 (gene 6822); assay: LTEA_HepaRG_SULT2A1: Life Technologies and Expression Analysis (LTEA) Assay for sulfotransferase 2A1 (SULT2A1) using HepaRG (AID 2283531)
Outline: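 Transcript levels of SULT2A1, quantified by qRT-PCR and normalized to three housekeeping genes, serve as the readout. Human HepaRG cultures receive test chemicals for 48 h at up to 100 uM in half-log steps, with 0.5% DMSO vehicle.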

[16] = read-out: Transforming Growth Factor (TGFA), TGFA (gene 7039); assay: LTEA_HepaRG_TGFA: Life Technologies and Expression Analysis (LTEA) Assay for Transforming Growth Factor (TGFA) using HepaRG (AID 2283532)
Outline: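 TGFA transcript quantified by qRT-PCR (Fluidigm arrays) against three housekeeping genes, after 48 hours chemical treatment of HepaRG cells. Top concentration 100 uM with half-log dilutions, 8 points, duplicates, 0.5% DMSO.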

[17] = read-out: Transforming Growth Factor (TGFB1), TGFB1 (gene 7040); assay: LTEA_HepaRG_TGFB1: Life Technologies and Expression Analysis (LTEA) Assay for Transforming Growth Factor (TGFB1) Transporter using HepaRG (AID 2283533)
Outline: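 HepaRG, 48 h post-plating, switched to serum-free induction medium; chemicals 100 uM top, half-log, 8 pts, 0.5% DMSO, dup; 48 h exposure; RNA → Fluidigm TaqMan qRT-PCR; norm ACTB/GAPDH/POLR2A; bidirectional fit vs DMSO.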

[18] = read-out: Protein phosphatase 2A (PPP2R4), PTPA (gene 5524); assay: LTEA_HepaRG_PPP2R4: Life Technologies and Expression Analysis (LTEA) Assay for Protein phosphatase 2A (PPP2R4) using HepaRG (AID 2283522)
Outline: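 HepaRG, 48 h exposure, 8-pt half-log series from 100 uM, 0.5% DMSO vehicle, duplicates. Readout: PPP2R4 mRNA, Fluidigm qRT-PCR, housekeeping-normalized. Bidirectional curve fit vs DMSO baseline.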

Measured: AC50

Chain of Signal transducer and activator of transcription 3 (Homo sapiens) (P40763 whole entry, looked up): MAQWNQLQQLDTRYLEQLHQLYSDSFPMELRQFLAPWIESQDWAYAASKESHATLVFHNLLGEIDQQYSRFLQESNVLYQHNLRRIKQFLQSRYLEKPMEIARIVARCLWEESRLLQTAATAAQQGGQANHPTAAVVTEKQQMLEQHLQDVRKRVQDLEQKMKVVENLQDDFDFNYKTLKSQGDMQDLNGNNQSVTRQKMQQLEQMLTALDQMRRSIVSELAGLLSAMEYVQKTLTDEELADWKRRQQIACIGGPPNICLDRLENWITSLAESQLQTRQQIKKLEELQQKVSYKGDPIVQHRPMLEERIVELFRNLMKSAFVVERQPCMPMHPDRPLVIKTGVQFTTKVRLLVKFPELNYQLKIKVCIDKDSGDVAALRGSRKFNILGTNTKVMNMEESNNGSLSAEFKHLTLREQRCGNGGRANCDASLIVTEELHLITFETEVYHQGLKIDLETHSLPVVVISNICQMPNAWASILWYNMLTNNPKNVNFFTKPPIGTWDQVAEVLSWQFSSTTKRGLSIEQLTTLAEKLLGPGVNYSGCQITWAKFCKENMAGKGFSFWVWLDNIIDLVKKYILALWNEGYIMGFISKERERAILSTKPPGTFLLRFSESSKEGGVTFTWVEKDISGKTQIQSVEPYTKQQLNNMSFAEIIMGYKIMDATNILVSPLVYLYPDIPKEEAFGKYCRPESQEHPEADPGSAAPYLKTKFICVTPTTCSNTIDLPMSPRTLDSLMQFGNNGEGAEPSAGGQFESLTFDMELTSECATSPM
Chain of Nuclear factor erythroid 2-related factor 2 (Homo sapiens) (Q16236 whole entry, looked up): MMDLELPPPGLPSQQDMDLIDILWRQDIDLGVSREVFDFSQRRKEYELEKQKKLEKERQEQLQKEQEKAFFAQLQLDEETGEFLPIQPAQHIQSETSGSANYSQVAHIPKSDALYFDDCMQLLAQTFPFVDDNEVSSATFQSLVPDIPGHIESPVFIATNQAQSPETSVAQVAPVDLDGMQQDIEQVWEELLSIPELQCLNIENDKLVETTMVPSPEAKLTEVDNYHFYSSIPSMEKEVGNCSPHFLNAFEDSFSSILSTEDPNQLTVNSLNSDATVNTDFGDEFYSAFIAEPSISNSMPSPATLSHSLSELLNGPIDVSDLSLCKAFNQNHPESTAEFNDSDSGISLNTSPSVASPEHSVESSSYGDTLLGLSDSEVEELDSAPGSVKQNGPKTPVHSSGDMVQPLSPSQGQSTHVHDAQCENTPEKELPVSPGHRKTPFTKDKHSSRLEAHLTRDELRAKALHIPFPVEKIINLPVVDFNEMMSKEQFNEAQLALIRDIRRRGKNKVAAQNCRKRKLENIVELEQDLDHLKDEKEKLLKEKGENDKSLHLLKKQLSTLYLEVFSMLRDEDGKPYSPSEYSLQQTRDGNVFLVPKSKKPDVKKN

CC[C@@H]1C[C@H](N(Cc2cc(C(F)(F)F)cc(C(F)(F)F)c2)C(C)=O)c2cc(C(F)(F)F)ccc2N1C(=O)OC(C)C
active: [6] 11.6 µM
not listed: [17] | [18]
inactive: all other assays above

CC1=CC(=O)/C(=C(/C)O)C(=O)O1
not listed: [18]
inactive: all other assays above

CC/C(=C(/CC)c1ccc(O)cc1)c1ccc(O)cc1
inactive: [1] | [3] | [5] | [10] | [14]
active: [2] 83.9 µM | [4] 86.9 µM | [6] 67.1 µM | [7] 93.8 µM | [8] 75.7 µM | [9] 80.1 µM | [11] 89.9 µM | [12] 50 µM | [13] 90.8 µM | [15] 93.7 µM | [16] 81.3 µM | [17] 90.8 µM

CN(C[C@@H](CC[N+]12CCC(C3CCCCC3)(CC1)CC2)c1ccc(Cl)c(Cl)c1)C(=O)c1cc(C(F)(F)F)cc(C(F)(F)F)c1
active: [1] 15.8 µM | [2] 36 µM | [3] 12.7 µM | [4] 9.43 µM | [6] 28.7 µM | [7] 71.1 µM | [8] 22.4 µM | [9] 82.4 µM | [12] 68.8 µM | [14] 33.9 µM | [15] 68 µM | [16] 50 µM | [17] 12.3 µM
inactive: [5] | [10] | [11] | [13]

CCCCCCCCCCCCO
not listed: [17]
inactive: all other assays above

CCCCCCCCN(C)CCCCCCCC
not listed: [18]
inactive: all other assays above

c1ccc(C[n+]2cccc3ccccc32)cc1
active: [1] 32 µM | [2] 32.8 µM | [3] 22.5 µM | [8] 25 µM | [9] 31 µM | [11] 13.6 µM | [13] 20.5 µM | [14] 31.1 µM | [15] 32.4 µM | [16] 63 µM
inactive: [4] | [5] | [6] | [18] | [7] | [10] | [12] | [17]

NC(=O)c1nc(-c2cccc(-c3cc(F)ccc3OCC(F)(F)C(F)(F)F)c2)n[nH]1
active: [5] 5.48 µM | [7] 80.5 µM | [8] 15.8 µM | [10] 78.2 µM | [16] 91.2 µM
not listed: [6] | [17] | [18]
inactive: all other assays above

CCCOC(=O)c1cc(O)c(O)c(O)c1
active: [9] 31.4 µM
not listed: [3] | [17] | [18]
inactive: all other assays above

CCCCCCCCOc1ccc(C(=O)c2ccccc2)c(O)c1
not listed: [17]
inactive: all other assays above

COc1cccc([C@H](O)C2CCN(CCc3ccc(F)cc3)CC2)c1OC
active: [2] 71.6 µM | [6] 9.92 µM
not listed: [17]
inactive: all other assays above

CC(C)(C)c1cc(/C=C2\SC(N)=NC2=O)cc(C(C)(C)C)c1O
active: [3] 94.3 µM | [4] 49.9 µM | [5] 3.52 µM | [7] 18.4 µM | [8] 25.3 µM | [9] 12.4 µM | [10] 15.8 µM | [11] 22.7 µM | [14] 24.9 µM | [15] 93.6 µM | [16] 22.6 µM
inactive: [1] | [2] | [6] | [12] | [13]
